The text below walks through data of ChEMBL document CHEMBL1961873, “Compounds: GSK PKIS; Assays: Nanosyn kinase panel” (2012).

The target of test [1] is Serine/threonine-protein kinase pim-2 (Homo sapiens) (UniProt Q9P1W9). Particulars: at 1 µM.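 Note: each value is a mean of the inhibition measurements against the kinase.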
Test [2] deals with Serine/threonine-protein kinase pim-3 (Homo sapiens) (UniProt Q86V86). As to conditions: at 0.1 µM.
Test [3] shares this target. Particulars: at 1 µM.
Test [4] concerns the target T1, MAP kinase-activated protein kinase 5 (Homo sapiens) (UniProt Q8IW41).
T1 sequence (whole entry): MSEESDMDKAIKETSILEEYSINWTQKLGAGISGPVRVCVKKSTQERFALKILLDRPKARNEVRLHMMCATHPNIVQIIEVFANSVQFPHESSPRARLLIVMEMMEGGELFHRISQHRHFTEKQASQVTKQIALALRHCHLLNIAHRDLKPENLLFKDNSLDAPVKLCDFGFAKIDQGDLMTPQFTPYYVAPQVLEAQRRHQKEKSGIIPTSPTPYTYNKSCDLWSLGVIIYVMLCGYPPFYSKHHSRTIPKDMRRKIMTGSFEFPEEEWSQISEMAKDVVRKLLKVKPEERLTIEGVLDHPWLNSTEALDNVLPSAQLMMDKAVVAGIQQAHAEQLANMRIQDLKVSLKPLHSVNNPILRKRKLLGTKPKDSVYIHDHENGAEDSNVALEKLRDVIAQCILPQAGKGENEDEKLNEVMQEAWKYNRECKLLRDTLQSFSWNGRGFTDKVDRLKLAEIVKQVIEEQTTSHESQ
Particulars: at 0.1 µM.

For test [5], the target named is T1, MAP kinase-activated protein kinase 5 (Homo sapiens). Particulars: at 1 µM.
Test [6] has as its target Serine/threonine-protein kinase SIK1 (Homo sapiens) (UniProt P57059). As to conditions: at 0.1 µM.
The target is the same in test [7]. Particulars: at 1 µM.
Test [8] deals with Serine/threonine-protein kinase SIK2 (Homo sapiens) (UniProt Q9H0K1). Particulars: at 0.1 µM.
The target is the same in test [9]. Particulars: at 1 µM.
Test [10] addresses T2, Serine/threonine-protein kinase TBK1 (Homo sapiens) (UniProt Q9UHD2).
T2 sequence (whole entry): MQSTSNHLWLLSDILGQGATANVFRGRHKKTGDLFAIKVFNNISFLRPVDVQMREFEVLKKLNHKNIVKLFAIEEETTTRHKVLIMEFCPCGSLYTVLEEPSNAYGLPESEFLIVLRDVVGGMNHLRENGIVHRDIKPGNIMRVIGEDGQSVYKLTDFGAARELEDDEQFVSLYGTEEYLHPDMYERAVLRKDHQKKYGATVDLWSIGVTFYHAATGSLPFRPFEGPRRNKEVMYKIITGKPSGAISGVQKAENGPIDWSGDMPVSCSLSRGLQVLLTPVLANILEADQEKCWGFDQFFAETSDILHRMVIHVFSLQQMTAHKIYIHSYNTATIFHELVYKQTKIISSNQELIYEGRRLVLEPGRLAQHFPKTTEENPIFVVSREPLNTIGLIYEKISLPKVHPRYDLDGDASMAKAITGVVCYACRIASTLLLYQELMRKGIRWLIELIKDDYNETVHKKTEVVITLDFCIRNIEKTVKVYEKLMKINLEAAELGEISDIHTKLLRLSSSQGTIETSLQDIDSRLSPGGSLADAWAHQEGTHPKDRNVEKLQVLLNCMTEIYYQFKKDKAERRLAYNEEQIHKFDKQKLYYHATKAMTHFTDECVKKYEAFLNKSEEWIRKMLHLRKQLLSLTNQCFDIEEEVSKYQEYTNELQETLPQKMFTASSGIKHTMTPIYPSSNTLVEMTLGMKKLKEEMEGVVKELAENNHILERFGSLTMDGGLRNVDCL
As to conditions: at 0.1 µM.

A word on the inhibition: it is the relative decrease from the control value, in per cent.

Serine/threonine-protein kinase SIK1 (Homo sapiens), sequence (P57059 whole entry): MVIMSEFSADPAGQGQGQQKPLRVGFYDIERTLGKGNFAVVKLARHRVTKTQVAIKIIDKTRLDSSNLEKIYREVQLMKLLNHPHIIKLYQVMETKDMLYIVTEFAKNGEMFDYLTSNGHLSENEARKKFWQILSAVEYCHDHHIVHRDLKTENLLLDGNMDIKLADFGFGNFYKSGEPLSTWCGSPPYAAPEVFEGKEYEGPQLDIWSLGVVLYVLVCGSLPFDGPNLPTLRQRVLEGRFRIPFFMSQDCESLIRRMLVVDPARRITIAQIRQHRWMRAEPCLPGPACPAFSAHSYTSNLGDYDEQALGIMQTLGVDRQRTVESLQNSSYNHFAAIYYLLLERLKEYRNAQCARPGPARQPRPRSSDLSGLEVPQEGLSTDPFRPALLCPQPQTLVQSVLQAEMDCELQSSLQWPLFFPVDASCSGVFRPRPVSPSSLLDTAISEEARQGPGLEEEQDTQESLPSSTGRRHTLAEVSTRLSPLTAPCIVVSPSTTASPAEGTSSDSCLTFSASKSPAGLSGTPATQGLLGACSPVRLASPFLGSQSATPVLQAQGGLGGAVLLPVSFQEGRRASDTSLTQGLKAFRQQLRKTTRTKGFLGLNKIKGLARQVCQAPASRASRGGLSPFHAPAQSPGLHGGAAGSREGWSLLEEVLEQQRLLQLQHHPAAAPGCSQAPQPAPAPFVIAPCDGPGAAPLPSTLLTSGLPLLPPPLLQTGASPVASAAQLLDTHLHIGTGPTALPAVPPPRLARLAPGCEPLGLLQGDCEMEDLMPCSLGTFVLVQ
Serine/threonine-protein kinase pim-2 (Homo sapiens), sequence (Q9P1W9 whole entry, looked up): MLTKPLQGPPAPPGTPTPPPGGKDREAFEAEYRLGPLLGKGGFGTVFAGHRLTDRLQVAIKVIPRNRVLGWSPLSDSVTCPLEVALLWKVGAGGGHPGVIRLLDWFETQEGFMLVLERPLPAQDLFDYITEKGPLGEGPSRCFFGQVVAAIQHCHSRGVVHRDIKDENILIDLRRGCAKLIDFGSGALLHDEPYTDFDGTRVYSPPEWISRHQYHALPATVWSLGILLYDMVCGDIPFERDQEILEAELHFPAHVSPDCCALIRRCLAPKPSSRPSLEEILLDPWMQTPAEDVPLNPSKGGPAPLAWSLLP
Serine/threonine-protein kinase SIK2 (Homo sapiens), sequence (Q9H0K1 whole entry, looked up): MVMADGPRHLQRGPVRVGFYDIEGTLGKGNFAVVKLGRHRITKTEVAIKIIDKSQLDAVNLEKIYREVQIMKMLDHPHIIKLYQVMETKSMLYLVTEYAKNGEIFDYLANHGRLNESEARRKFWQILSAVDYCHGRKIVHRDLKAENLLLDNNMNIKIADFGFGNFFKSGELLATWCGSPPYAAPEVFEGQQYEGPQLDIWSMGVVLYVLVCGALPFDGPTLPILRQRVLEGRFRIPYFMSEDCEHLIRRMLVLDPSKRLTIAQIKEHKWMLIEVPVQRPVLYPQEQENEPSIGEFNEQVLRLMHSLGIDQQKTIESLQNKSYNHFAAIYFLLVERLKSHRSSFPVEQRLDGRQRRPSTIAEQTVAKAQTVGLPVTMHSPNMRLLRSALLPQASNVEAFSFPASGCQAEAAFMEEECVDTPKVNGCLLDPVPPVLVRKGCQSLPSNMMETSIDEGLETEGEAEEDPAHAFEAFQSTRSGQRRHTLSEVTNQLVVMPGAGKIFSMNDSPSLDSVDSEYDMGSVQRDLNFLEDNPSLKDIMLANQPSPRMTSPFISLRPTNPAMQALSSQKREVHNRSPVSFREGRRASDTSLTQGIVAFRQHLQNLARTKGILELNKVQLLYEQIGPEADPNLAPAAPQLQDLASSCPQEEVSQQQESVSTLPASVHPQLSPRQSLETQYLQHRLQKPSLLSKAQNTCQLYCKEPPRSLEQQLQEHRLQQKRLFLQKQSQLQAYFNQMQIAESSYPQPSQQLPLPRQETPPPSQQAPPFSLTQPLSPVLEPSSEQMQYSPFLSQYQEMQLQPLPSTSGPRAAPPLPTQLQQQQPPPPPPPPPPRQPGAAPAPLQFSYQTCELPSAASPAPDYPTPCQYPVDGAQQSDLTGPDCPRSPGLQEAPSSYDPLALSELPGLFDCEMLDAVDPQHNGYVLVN

As for `COc1cc(/C=N/Nc2ncnc3[nH]ncc23)ccc1O`, the inhibition is 4.24% in [1]; 2.9% in test [2]; 21.5% in [3]; 1.2% in test [4]; 2.2% in test [5]; 2.8% in test [6]. Further, the inhibition in test [7] worked out at 26.7%; in [8], 8.34%; in test [9], 33.1%; in test [10], 4.18%.

As for `Fc1ccc(-c2nn3ncccc3c2-c2ccnc(Nc3ccc4c(c3)OCCO4)n2)cc1`, the inhibition in test [1] is -0.97%; in [2] it was -2.21%; in test [3], -3.73%; in test [4] it was 0.63%; in [5] it was 0.49%; in test [6], 10.5%. Moreover, the inhibition amounted to 38.4% in [7], 18.8% in [8], 44.6% in [9] and 5.89% in test [10].

As to `COc1ccc2[nH]c3c4[nH]c5ccc(OC)cc5c4c4c(c3c2c1)C(=O)NC4=O`, the inhibition in [1] amounted to 68.3%; in test [2] it was 66.7%; in test [3] it was 82.7%; in test [4], 2.48%; in [5], 8.8%; in [6], 26.9%. For the same compound, the inhibition in test [7] turned out to be 77.2%; in test [8] it was 56.4%; in [9] it was 78.2%; in test [10] it was 10.9%.

Turning to `CN1CCC(n2cnc(-c3ccc(F)cc3)c2-c2ccnc(Nc3ccccc3)n2)CC1`, the inhibition was determined as 0.35% in [1]; 1.06% in [2]; 5.66% in test [3]; 1.06% in test [4]; 1.42% in test [5]; 3.13% in test [6]. The inhibition was determined as 4.66% in [7], 7.17% in [8], 22.9% in test [9] and 0.4% in test [10].

On to `O=C(O[C@H]1CN[C@H](C#Cc2cc3ncnc(Nc4ccc(Cc5ccccc5)cc4)c3s2)C1)N1CCOCC1`, for which the inhibition is 1.06% in test [1]; 1.54% in [2]; 3.8% in [3]; 0.58% in [4]; -0.05% in test [5]; 0.92% in test [6]. Further, the inhibition in [7] was -0.23%; in [8] it was -0.21%; in test [9], -0.83%; in test [10], -0.27%.

As for `Nc1ncc(-c2cccc(S(N)(=O)=O)c2)c2scc(-c3ccc(F)c(Cl)c3)c12`, the inhibition was 0.78% in test [1]; 1.11% in test [2]; 0.91% in test [3]; 1.73% in test [4]; 1.77% in [5]; 20.4% in [6]. Further, the inhibition in test [7] amounted to 61%; in [8], 9.17%; in test [9] it was 28.8%; in [10], 3.75%.

Regarding `Cc1ccc(O)cc1Nc1ccnc2cc(-c3ccccn3)ccc12`, the inhibition was 1.15% in test [1]; -0.3% in test [2]; -0.17% in test [3]; 1.2% in test [4]; 0.39% in [5]; 14.9% in test [6]. The inhibition in test [7] turned out to be 48.6%; in [8] it was 6.77%; in test [9], 23.9%; in test [10], 2.89%.

In the case of `CCCN1CCC(c2ccc(Nc3nc(Nc4cc(F)ccc4C(N)=O)c4cc[nH]c4n3)c(OC)c2)CC1`, the inhibition was found to be 13.3% in test [1]; 8.07% in test [2]; 49.4% in test [3]; 6.44% in test [4]; 40.9% in [5]; 10.1% in [6]. Besides, the inhibition in [7] was found to be 14.7%; in [8], 10.9%; in [9] it was 11.7%; in test [10], 0.75%.

On to `COc1cc(N2CCN(C(C)C)CC2)ccc1Nc1nc(Nc2ccc(F)cc2C(N)=O)c2cc[nH]c2n1`, for which the inhibition was determined as 1.98% in [1]; 1.69% in test [2]; 19.9% in test [3]; 1.95% in [4]; 16% in test [5]; 7.46% in test [6]. The inhibition in test [7] is 14.3%; in test [8], 3.18%; in test [9], 8.56%; in test [10], 3.02%.

For the compound `CC1=C(C(=O)Nc2cc(Cl)c3[nH]ncc3c2)C(c2ccc(C(F)(F)F)cc2)CC(=O)N1` (stereo not given), the inhibition is -0.24% in test [1]; -0.23% in test [2]; -0.25% in test [3]; 1.37% in test [4]; 2.73% in test [5]; 4.89% in test [6]. The inhibition in [7] amounted to 8.58%; in [8] it was 4.56%; in [9], 11.8%; in test [10], 2.77%.

As to `N#Cc1c(NC(=O)c2ccc(F)cc2)sc2c1CCCC2`, the inhibition in test [1] is -0.05%; in [2], 0.71%; in [3], 1.6%; in test [4] it was 0.52%; in [5], -0.3%; in test [6] it was 1.57%. Further, the inhibition in [7] was 3.96%; in [8], -1.57%; in test [9] it was 8.23%; in [10], 0.78%.

For the compound `COC(=O)Nc1nc2ccc(Oc3ccc(NC(=O)Nc4cccc(Cl)c4)cc3)cc2[nH]1`, the inhibition in [1] was -1.04%; in test [2], -0.85%; in test [3], -1.87%; in [4] it was 0.18%; in [5], -0.5%; in test [6] it was 1.1%. The inhibition is 4.14% in test [7], 0.4% in [8], 1.86% in [9] and 1.34% in test [10].

For `COc1ccc(CNC(=O)c2ccc(-c3cc(-c4nnc(C)o4)ccc3C)cc2)cc1`, the inhibition stood at 3.03% in test [1]; 4.73% in test [2]; 8.32% in test [3]; 2.76% in [4]; 5.41% in test [5]; 1.54% in [6]. For the same compound, the inhibition was found to be 2.92% in test [7], 6.86% in test [8], 6.77% in test [9] and 2.25% in test [10].

Regarding `Fc1cccc(COc2ccc(Nc3ncnc4sc(-c5ccco5)cc34)cc2Cl)c1`, the inhibition in test [1] was 0.73%; in [2] it was -1.54%; in test [3], -0.36%; in [4], 0.95%; in test [5] it was 1.47%; in test [6], 2.24%. Further, the inhibition came out at 9.68% in test [7], 3.95% in [8], 5.81% in [9] and 0.55% in test [10].

With `CCCN(CCS(C)(=O)=O)Cc1ccc(-c2ccc3ncnc(Nc4ccc(OCc5cccc(F)c5)c(Cl)c4)c3c2)o1`, the inhibition in [1] came out at 0.55%; in test [2], 0.79%; in test [3] it was 1.71%; in test [4] it was 0.4%; in test [5], 0.36%; in [6], 5.69%. For the same compound, the inhibition was determined as 6.39% in [7], 4.14% in [8], 7.64% in test [9] and 2.46% in [10].

As to `c1ccc(COc2ccc(Nc3ncnc4ccc(-c5ccco5)cc34)cc2)cc1`, the inhibition in test [1] was 1.2%; in test [2], -0.14%; in [3] it was 0.8%; in test [4] it was 0.38%; in [5], 0.36%; in [6], 1.4%. Further, the inhibition is 7.46% in test [7], -3.82% in test [8], 1.35% in [9] and -0.27% in [10].
